Rows were chosen to be rich in hits. Some 2.9% of all compounds tested hit in one or more screens of this group.
PME-1 inh – blocks human protein phosphatase methylesterase 1; Q9Y570; recombinant PME-1, FP-Rh probe fluorescence polarization; inhibition, % at 5.9 µM; actives 0.53% (n = 320,000); AID 2130;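 active = inhibition above the campaign mean of all compounds plus 3 SD, cut at about 26% in these data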;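 note: competitive labeling of PME-1 active site by serine hydrolase directed probe; 0% = PME-1 with DMSO and 100% = wells lacking PME-1 enzyme; inhibitors block probe labeling so polarization falls and inhibition rises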
Fam108B inh – counter-screen for RBBP9 inhibitors: inhibitors of mouse Fam108B; recombinant Fam108B, FP-Rh probe fluorescence polarization; inhibition, % at 9.51 µM; actives 0.33% (n = 300,000); AID 1947;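 active = inhibition above the screen mean inhibition plus 3 SD, computed separately per campaign, cut at about 18% in these data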;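 note: inhibitors lower polarization as less probe binds the enzyme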
PAFAH1B2 inh – inhibitors of human PAFAH1B2. recombinant PAFAH1B2, FP-rhodamine activity probe, fluorescence polarization. actives 1.2% (n = 340,000). inhibition, % at 3.39 µM. AID 492953. P68402;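 active = inhibition above the mean of all tested compounds plus 3 SD, cut at about 24% in these data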;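 note: 0% = enzyme with DMSO and 100% = wells lacking PAFAH1B2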
Target sequence (P68402 whole entry, looked up): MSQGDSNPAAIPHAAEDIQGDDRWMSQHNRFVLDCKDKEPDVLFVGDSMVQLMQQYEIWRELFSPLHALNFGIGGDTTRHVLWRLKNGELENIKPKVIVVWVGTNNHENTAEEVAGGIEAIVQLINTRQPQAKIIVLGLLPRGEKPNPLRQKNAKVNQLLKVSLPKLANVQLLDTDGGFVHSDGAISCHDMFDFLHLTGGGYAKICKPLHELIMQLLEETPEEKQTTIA
pPAFAH FP inh – inhibitors of human plasma PAF acetylhydrolase (pPAFAH); actives 1.5% (n = 330,000); AID 463082; inhibition, % at 3.39 µM; recombinant pPAFAH, FP-rhodamine probe fluorescence polarization; Q13093;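 active = inhibition above the mean inhibition across the screen plus 3 SD, cut at about 25% in these data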;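 note: inhibitors block binding of the rhodamine activity-based probe so polarization drops; 0% = enzyme with DMSO and 100% = wells lacking pPAFAH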
PAFAH2 FP inh – PAFAH2 (human) inhibition; Q99487; recombinant PAFAH2, FP-rhodamine activity probe, fluorescence polarization; inhibition, % at 3.39 µM; actives 0.99% (n = 340,000);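 active = inhibition above the mean over all tested compounds plus 3 SD, cut at about 30% in these data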;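 note: inhibitors block probe labeling of enzyme so polarization drops; 0% = enzyme with DMSO and 100% = wells lacking PAFAH2 protein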
PAFAH1B3 inh – blocks human PAF acetylhydrolase 1B catalytic subunit 3 | Q15102 | recombinant PAFAH1B3, FP-rhodamine probe, fluorescence polarization | inhibition, % at 3.39 µM | actives 0.28% (n = 340,000);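 active = inhibition above the screen-wide average of all tested compounds plus 3 SD, cut at about 25% in these data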;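 note: 0% = enzyme with DMSO only and 100% = wells lacking PAFAH1B3 protein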
Target sequence (Q15102 whole entry, looked up): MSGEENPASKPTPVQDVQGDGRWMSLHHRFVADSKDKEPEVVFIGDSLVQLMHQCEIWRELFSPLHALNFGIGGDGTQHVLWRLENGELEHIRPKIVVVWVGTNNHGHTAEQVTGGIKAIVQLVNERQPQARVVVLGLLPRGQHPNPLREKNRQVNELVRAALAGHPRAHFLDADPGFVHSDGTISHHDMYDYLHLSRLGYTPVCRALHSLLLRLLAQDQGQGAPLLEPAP
PAFAH2 FP conf – confirmation of human PAFAH2 inhibitors. shares compounds with PAFAH2 FP inh. recombinant PAFAH2, FP-rhodamine activity probe, fluorescence polarization. inhibition, % at 3.39 µM. actives 65% (n = 2,300). AID 493030;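 active = mean inhibition over three repeats above a set limit taken from the earlier primary screen, cut at about 30% in these data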;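 note: inhibitor blocks binding of rhodamine activity probe so polarization falls; 0% = enzyme with DMSO and 100% = wells lacking PAFAH2 protein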
The depositor's hits bear a star.

`Cc1cc2c(=O)oc(-c3ccccc3Br)nc2s1` gave PAFAH1B2 inh 3, PAFAH2 FP inh 69*, PAFAH1B3 inh 5 and PAFAH2 FP conf 52*.
Screening O=C(COC(=O)c1ccccc1)Nc1cc(S(=O)(=O)N2CCCCCC2)ccc1Cl returned PME-1 inh 20, PAFAH1B2 inh 3, pPAFAH FP inh 8, PAFAH2 FP inh 30*, PAFAH1B3 inh 8 and PAFAH2 FP conf 16.
Cc1c(Cl)cccc1NC(=O)CSc1nc2c(c(=O)[nH]1)CCCC2 was read as PME-1 inh -1, Fam108B inh -6 and pPAFAH FP inh 2.
`CCS(=O)(=O)c1ccc(O)c(NC(=O)/C=C/c2ccccc2)c1` gave PME-1 inh 2, Fam108B inh 5, PAFAH1B2 inh 4, pPAFAH FP inh 17, PAFAH2 FP inh 75*, PAFAH1B3 inh 8 and PAFAH2 FP conf 73*.
`COC(=O)C1=C(C(=O)c2ccc(C)cc2)C(c2ccc(OC)c(OC)c2)n2nnnc2N1` (stereo not given) gave PME-1 inh 2, Fam108B inh 6, PAFAH1B2 inh 7, pPAFAH FP inh 8, PAFAH2 FP inh 3 and PAFAH1B3 inh 7.
For Cc1cc2occ(CC(=O)N(C)CC(=O)Nc3ccccc3Br)c2cc1C the results were PME-1 inh 3, Fam108B inh -1, PAFAH1B2 inh 23, pPAFAH FP inh 1, PAFAH2 FP inh 1 and PAFAH1B3 inh 8.
Screening Cc1ccc(C(=O)NCC(=O)OCC(=O)NC(C)c2ccccc2)s1 (stereo not given) returned PME-1 inh -9, Fam108B inh 2, PAFAH1B2 inh 0, pPAFAH FP inh -6, PAFAH2 FP inh 7 and PAFAH1B3 inh 4.
O=C(COC(=O)C1=COCCO1)NC1CCCCCCC1 was read as PME-1 inh 3, Fam108B inh 1, PAFAH1B2 inh 3, pPAFAH FP inh 2, PAFAH2 FP inh 76*, PAFAH1B3 inh 9 and PAFAH2 FP conf 74*.
`O=C(COC(=O)c1cccc(O)c1)Nc1ccc(OC(F)F)cc1` gave PME-1 inh -17, Fam108B inh 0, PAFAH1B2 inh 4, pPAFAH FP inh 0, PAFAH2 FP inh 64*, PAFAH1B3 inh 3 and PAFAH2 FP conf 54*.
`Cc1ccc(NC(=O)COC(=O)c2ccc3c(c2)OCCO3)cc1` gave PME-1 inh -10, PAFAH1B2 inh -3, pPAFAH FP inh 9, PAFAH2 FP inh 86*, PAFAH1B3 inh 8 and PAFAH2 FP conf 85*.
Oc1ccccc1/C=N/NC(=S)NC1CC2CC1C1C=CCC21 (stereo not given) was read as PME-1 inh 3, Fam108B inh 1, PAFAH1B2 inh 13, pPAFAH FP inh 14, PAFAH2 FP inh 52*, PAFAH1B3 inh 20 and PAFAH2 FP conf 14.
For CC(C)c1ccc(S(=O)(=O)N2CCN(CC(=O)c3ccc(O)c(O)c3)CC2)cc1 the results were PME-1 inh 5, Fam108B inh 1, PAFAH1B2 inh 6, pPAFAH FP inh 20, PAFAH2 FP inh 17 and PAFAH1B3 inh 7.
`COc1ccc(-n2c(O)c(/C=N/NS(=O)(=O)c3cccc([N+](=O)[O-])c3)c3ccccc3c2=O)cc1OC` gave PME-1 inh -10, Fam108B inh -12, PAFAH1B2 inh -23, pPAFAH FP inh 10, PAFAH2 FP inh -44 and PAFAH1B3 inh -16.
Screening CC(C)C(=O)N(c1cc2sc(=O)oc2c2ccccc12)S(=O)(=O)c1cccs1 returned PME-1 inh -1, Fam108B inh 6, PAFAH1B2 inh 3, pPAFAH FP inh 13, PAFAH2 FP inh 32*, PAFAH1B3 inh 10 and PAFAH2 FP conf 26.
`Cc1cnc(C(=O)OCC(=O)Nc2ccc(C)c(S(=O)(=O)N(C)C)c2)cn1` gave PME-1 inh -3, Fam108B inh -2, PAFAH1B2 inh -1, pPAFAH FP inh -3, PAFAH2 FP inh 5 and PAFAH1B3 inh 8.
Cc1nc2ccc(F)cc2cc1C(=O)NCc1ccco1 was read as PME-1 inh -3, Fam108B inh 3, PAFAH1B2 inh 10, pPAFAH FP inh 1, PAFAH2 FP inh 10 and PAFAH1B3 inh -2.
